This is a sample that favours compounds with a hit; in the whole collection about 3.2% have one here.
Mtb UGM inh – inhibitors of M. tuberculosis UDP-galactopyranose mutase; P9WIQ1; purified UGM, fluorescence polarization probe displacement; inhibition, % at 10 µM; hit rate 0.06% among 320,000; AID 504406; in the data active = inhibition above about 10%, passing the limit was not always enough
FBA Mtb inh – inhibitors of M. tuberculosis fructose-bisphosphate aldolase. purified M. tuberculosis FBA, fluorescence read-out. P9WQA3. inhibition, % at 1 µM. hit rate 2.3% among 360,000; in the data active = inhibition above about 27%;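 note: 0% = vehicle and 100% = reference inhibitor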
Target sequence (P9WQA3 whole entry, looked up): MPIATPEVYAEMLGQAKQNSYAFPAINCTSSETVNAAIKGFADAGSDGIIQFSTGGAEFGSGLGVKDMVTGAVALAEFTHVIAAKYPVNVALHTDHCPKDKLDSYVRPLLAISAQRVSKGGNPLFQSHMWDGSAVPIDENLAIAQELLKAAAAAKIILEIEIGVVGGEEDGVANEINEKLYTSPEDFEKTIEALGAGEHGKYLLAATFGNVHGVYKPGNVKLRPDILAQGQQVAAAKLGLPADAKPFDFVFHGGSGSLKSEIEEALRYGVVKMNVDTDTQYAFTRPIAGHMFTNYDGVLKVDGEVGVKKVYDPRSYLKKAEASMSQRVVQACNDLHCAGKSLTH
Rv3671c protease – Rv3671c (M. tuberculosis) protease inhibition | hit rate 0.048% among 320,000 | inhibition, % at 5.96 µM | P9WHR9; in the data active = inhibition above about 38%;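 note: extracellular domain of Rv3671c used as enzyme; 0% = enzyme with DMSO and 100% = no enzyme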
GDH-TPI counter – counter-screen for M. tuberculosis FBA inhibitors: GDH-TPI coupled enzymes; hit rate 1.2% among 360,000; GDH-TPI coupled enzyme counterscreen, NADH absorbance; inhibition, % at 4.8 µM; AID 588335; in the data active = inhibition above about 30%;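 note: 0% = DMSO wells and 100% = wells lacking the enzyme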
Mtb bLac sens – beta-lactam sensitization of Mtb H37Rv. M. tuberculosis H37Rv growth with meropenem, percent inhibition. hit rate 0.27% among 330,000. inhibition, % at 25 µM. AID 434955; call rule not given here;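 note: growth measured after seven days incubation then overnight dye step; 0% = bacteria only wells and 100% = bacteria with antibiotic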
PriA SSB inh – blocks PriA binding to SSB C-terminal tail | inhibition, % at 33 µM | AlphaScreen SSBct-PriA binding, biotinylated peptide | hit rate 0.6% among 430,000 | AID 1272365; in the data active = inhibition mostly above about 37%, no sharp cut-off; inactive = mostly below about 20%;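 note: plate controls were negative control peptide for no effect and reference peptide for full effect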
Active calls of the source: *; ? = inconclusive; . = no result given; + = active, no number; ! = not confirmed by another sample.

SMILES	Mtb UGM inh	FBA Mtb inh	Rv3671c protease	GDH-TPI counter	Mtb bLac sens	PriA SSB inh
O=C(Nc1ccccc1SCC1CSc2nc3ccccc3c(=O)n21)c1ccccc1 (stereo not given)	4.6	-1.8	7.0	0.0	1.3	-10.2
COCCn1c(-c2ccc(-c3ccccc3Cl)o2)nc2c1c(=O)[nH]c(=O)n2CC(C)C	1.2	8.4	-1.6	0.0	?	-11.7
O=C1c2ccccc2NC(c2ccc(O)cc2)N1/N=C/c1ccc(O)cc1 (stereo not given)	-2.9	2.8	0.2	31.6*	8.1	.
CC(C)(C)OC(=O)COc1cc(OCC(=O)OC(C)(C)C)c2c(=O)cc(-c3ccccc3)oc2c1	-0.5	27.8*	-15.8	20.7	2.9	-2.1
COc1cccc2c1C(=O)c1c(O)c3c(c(O)c1C2=O)C[C@@](O)(C(=O)CO)C[C@@H]3O[C@H]1C[C@H](N)[C@H](O)[C@H](C)O1	39.9*	-7.7	30.3	7.8	97.1	33.0
O=C(C1CC1)N(Cc1ccsc1)Cc1ccccn1	.	.	.	.	.	-5.0
O=S(=O)(c1ccccc1)N1N=C(c2cccs2)CC1c1ccc(Br)cc1 (stereo not given)	-1.8	9.2	-4.6	8.1	-3.6	-11.1
N#CC(C#N)=C1C=CC=CN1/C(=C\c1ccco1)C(=O)c1ccc(-c2ccccc2)cc1	-2.0	2.0	-32.4	26.6	4.2	7.9
CC1=CC(C)(C)Nc2ccccc21	2.8	1.3	-7.6	1.4	-3.3	53.5*!
CCN(c1ccccc1)S(=O)(=O)c1ccc(OC)c(N=NC(C(=O)Nc2ccccc2)=C(C)O)c1	.	.	.	.	.	-1.2
c1cn2c(Nc3ccc4c(c3)OCCO4)c(-c3ccc(N4CCOCC4)cc3)nc2cn1	-2.0	1.5	0.9	40.0*	-8.8	10.9
CON=C1CCn2c1c(C)c1ccccc12	.	.	.	.	.	7.0
COc1ccc(CCNc2oc(Cc3cccc4ccccc34)nc2C#N)cc1OC	-1.3	0.9	-9.4	4.0	47.8	43.4*
CCc1cc(=O)oc2c3c(cc(OCC(=O)NCCCCCC(=O)O)c12)OC(C)(C)CC3	-1.6	+	5.9	25.0	-5.6	-6.7
C/C(=N\NC(=O)c1ccc(Cl)cc1)c1cccs1	.	2.6	.	41.5*	.	.
COc1ccc(S(=O)(=O)Nc2c(C(=O)O)[nH]c3ccc(OC)cc23)c(OC)c1	-1.2	-0.1	-1.3	2.5	-2.7	106.4*
CCC(C)NC(=O)c1c(N)n(CC2CCCO2)c2nc3ccccc3nc12 (stereo not given)	0.3	87.1*	-40.5	1.3	?	5.7
NC(=O)CSc1cn(CCNC(=O)c2ccc(F)cc2)c2ccccc12	.	.	.	.	.	-40.0
COc1ccc2oc(C(=O)Nc3nc(-c4ccccn4)cs3)c(C)c2c1	-0.1	10.5	-13.7	-1.7	-4.7	42.1*
CCN(CC)Cc1nc2nc(Cl)c(Cl)nc2[nH]1	.	1.1	.	37.2*	.	.
OCCN1CCN(Cc2ccc(O)c3ncccc23)CC1	.	.	.	.	.	115.0*
CC(=NNc1nc(C)c(C)s1)c1cccc([N+](=O)[O-])c1	.	.	.	.	.	0.6
Cc1cc(N2CCN(C)CC2)nc2ccc(NC(=O)CCC3CCCC3)cc12	-0.8	5.2	3.3	-4.1	0.0	30.5
CCN(Cc1ccccc1)S(=O)(=O)c1ccc(C(=O)N(CCCN(C)C)c2nc3ccc(F)cc3s2)cc1	0.4	2.0	-2.8	5.6	10.8	37.0*!
COC1=C(Nc2ccccc2OC)C(=O)c2ccccc2C1=O	0.5	0.5	-1.0	8.4	18.1	67.8*
SMILES	Mtb UGM inh	FBA Mtb inh	Rv3671c protease	GDH-TPI counter	Mtb bLac sens	PriA SSB inh
CC(C)C1C(C#N)=C(N)Oc2c1oc(CO)cc2=O (stereo not given)	.	.	.	.	.	3.0
Cc1cc2cc(CCNS(C)(=O)=O)c(=O)[nH]c2cc1C	-3.1	3.2	-4.3	10.1	-6.0	-19.9
O=C(O)c1ccc(-n2cccc2/C=C2/NC(=O)N(c3ccccc3)C2=O)cc1	3.2	0.2	4.3	31.8*	-3.8	7.0
COc1ccc(/C=C\C(=O)c2c(O)ccc3c(C)cc(=O)oc23)cc1	0.2	3.1	-2.0	49.1*	80.9	-6.4
CC1CCCN(c2oc(-c3cccc4ccccc34)nc2C#N)C1 (stereo not given)	-2.1	6.2	8.5	3.5	-5.5	-10.6
N#Cc1c(N)c(C(=O)c2ccc(Br)cc2)n2c1CCC2	-0.3	0.7	2.0	31.1*	2.6	1.8
CC(=O)Nc1cccc(NC(=O)C(=O)NCCc2ccc(N(C)C)cc2)c1	.	.	.	.	.	9.0
COC(=O)C1C2c3ccccc3OC1(C)N=c1s/c(=C/c3cn(C)nc3C)c(=O)n12 (stereo not given)	1.4	-7.4	-8.6	55.5*	4.6	-18.0
O=C(N/N=C/c1ccc(Br)s1)c1c[nH]c2ccccc12	1.8	0.3	-10.5	39.7*	?	.
O=C(CCS(=O)(=O)c1ccccc1)Nc1cnn([C@H]2CCOC2)c1	.	.	.	.	.	-10.0
O=[N+]([O-])c1ccc(O)c(/C=N/NC2=NS(=O)(=O)c3ccccc32)c1	-2.3	-0.8	12.2	20.2	64.8	.
O=C(Cn1c2c(c(=O)n(C3CCCCC3)c1=O)CCC2)Nc1nc2ccccc2[nH]1	.	.	.	.	.	-9.0
COc1ccc(-c2sc(Nc3ccccc3)n[n+]2-c2ccc(F)cc2)c(C)c1C	0.2	1.9	-11.6	-5.0	1.0	41.9*
O=C(CSCc1ccccc1)N1CCN(Cc2nc(C3CC3)cs2)CC1	.	.	.	.	.	3.0
O=C(CC1S/C(=N/N=C/C=C/c2ccccc2)NC1=O)Nc1ccc(C(=O)O)cc1 (stereo not given)	4.1	3.3	-4.2	57.2*	-1.8	.
CC1(C)CC(=O)c2sc(NC(=O)C(C)(C)C)nc2C1	-1.4	1.7	-2.5	5.1	6.2	-11.2
C[C@](O)(CNC(=O)c1ccccc1C(F)(F)F)c1cc2ccccc2s1	.	.	.	.	.	0.0
Cc1c(O)ccc2c3c(c(=O)oc12)CCCC3	0.0	193.3*	-1.2	11.7	84.4	-7.7
COc1ccc(-c2c3c(nc4sc(C(=O)N5CCCCCC5)c(N)c24)CC(C)(C)CC3=O)cc1	.	.	.	.	.	-7.0
CC(=C\c1ccccc1)/C=C1/SC(=O)NC1=O	.	.	.	.	.	1.0
CCn1cc(NC(=O)Nc2ccc(OC(F)F)cc2)c2ccccc21	.	.	.	.	.	40.0*
O=C(N/N=C1\CCCc2c1[nH]c1ccc(Cl)cc21)c1ccncc1	1.8	-2.6	7.1	40.7*	99.4	.
O=C(CCSc1ccccc1)NCCOc1ccc2nnc(-c3ccccc3)n2n1	.	.	.	.	.	2.0
Cc1ccc(S(=O)(=O)N(CC(=O)NN=Cc2ccccc2C(=O)O)c2cc(Cl)cc(Cl)c2)cc1	.	.	.	.	.	-5.6
COc1cccc(N2C(=O)NC(=O)/C(=C/c3ccc4c5c(cccc35)CC4)C2=O)c1	2.0	.	-19.6	.	1.6	.
O=C(Nc1ccc(Cc2ccncc2)cc1)c1cccc([N+](=O)[O-])c1	-1.2	-0.5	8.4	0.6	10.7	4.8
COc1cccc(/C=N/NC(=O)c2[nH]c(C)c(C(=O)N/N=C/c3cccc(OC)c3)c2C)c1	-2.3	-5.3	-7.8	41.9*	3.2	.

Screening results as filed in PubChem.
